Among the data in PubChem BioAssay are viability decrease (inhibition) values, retold here.

Active and inactive are the calls of the source.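 The calls were made as follows: active = compounds that lower survival of DLD-1 colon cancer cells in the luminescence readout, no cutoff given; inactive = the rest.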

The test is described as follows: NPC library primary testing for decreased DLD-1 cell viability via CellTiter-Glo (AID 1117346). The settings on record: DLD-1 viability, CellTiter-Glo luminescence; at 20 µM (top of the series).
Turning to `OCCN1CCN(CCCN2c3ccccc3Sc3ccc(C(F)(F)F)cc32)CC1`, the viability decrease (inhibition) is 101% (active).

Regarding `NS(=O)(=O)c1cc2c(cc1Cl)NC=NS2(=O)=O`, the viability decrease (inhibition) was -6.2% (inactive).

Take `O=C1C(CCS(=O)c2ccccc2)C(=O)N(c2ccccc2)N1c1ccccc1` (centres undefined): the viability decrease (inhibition) was -15.6% (inactive).

As for `Cc1ccc(-c2cc(C(F)(F)F)nn2-c2ccc(S(N)(=O)=O)cc2)cc1`, the viability decrease (inhibition) was 50.1% (active).

As for `CN[C@H]1CC[C@@H](c2ccc(Cl)c(Cl)c2)c2ccccc21`, the viability decrease (inhibition) is 98% (active).

`Cc1ccccc1C(OCCN(C)C)c1ccccc1` (centres undefined): the viability decrease (inhibition) was -5% (inactive).

As for `CCc1nc(N)nc(N)c1-c1ccc(Cl)cc1`, the viability decrease (inhibition) is 35% (inactive).

`COc1cc2nc(N(C)CCCNC(=O)C3CCCO3)nc(N)c2cc1OC` (centres undefined): the viability decrease (inhibition) is 0.1% (inactive).

Take `CN(C)CCOC(c1ccc(Cl)cc1)c1ccccn1` (centres undefined): the viability decrease (inhibition) is -7% (inactive).

Turning to `N[C@@H](C(=O)N[C@@H]1C(=O)N2C(C(=O)O)=C(Cl)CS[C@H]12)c1ccccc1`, the viability decrease (inhibition) is -20.5% (inactive).

In the case of `Nc1ncn([C@@H]2O[C@H](CO)[C@@H](O)[C@H]2O)c(=O)n1`, the viability decrease (inhibition) is 91% (active).

On to `NCc1ccc(S(N)(=O)=O)cc1`, for which the viability decrease (inhibition) was 13.8% (inactive).

In the case of `Cc1ncc([N+](=O)[O-])n1CC(C)O` (centres undefined), the viability decrease (inhibition) was -0.75% (inactive).

As for `Cc1ccc(C)c(OCCCC(C)(C)C(=O)O)c1`, the viability decrease (inhibition) was 0.75% (inactive).

As for `CN1CCCC(n2nc(Cc3ccc(Cl)cc3)c3ccccc3c2=O)CC1` (centres undefined), the viability decrease (inhibition) is 37.8% (inactive).

For the compound `NS(=O)(=O)c1cc2c(cc1C(F)(F)F)NC(Cc1ccccc1)NS2(=O)=O` (centres undefined), the viability decrease (inhibition) is -18.1% (inactive).

As to `COC1=CC(=O)C[C@@H](C)[C@]12Oc1c(Cl)c(OC)cc(OC)c1C2=O`, the viability decrease (inhibition) was 20% (inactive).

Take `Cc1cn([C@H]2C[C@H](N=[N+]=[N-])[C@@H](CO)O2)c(=O)[nH]c1=O`: the viability decrease (inhibition) was -4.95% (inactive).

For the compound `CN(CCOc1ccc(CC2SC(=O)NC2=O)cc1)c1ccccn1` (centres undefined), the viability decrease (inhibition) was -28.4% (inactive).

With `COc1ccc(OC)c(C(O)CNC(=O)CN)c1` (centres undefined), the viability decrease (inhibition) was 0.7% (inactive).

With `OC(CCN1CCCC1)(c1ccccc1)C1CCCCC1` (centres undefined), the viability decrease (inhibition) was 10.7% (inactive).

As to `NC(=O)N1c2ccccc2CC(=O)c2ccccc21`, the viability decrease (inhibition) was 15.6% (inactive).

Take `CCCNCC(O)COc1ccccc1C(=O)CCc1ccccc1` (centres undefined): the viability decrease (inhibition) was 10.6% (inactive).

Turning to `C/C=C/C(=O)N(CC)c1ccccc1C`, the viability decrease (inhibition) is -26.5% (inactive).

For `CCCCCCNC(=O)n1cc(F)c(=O)[nH]c1=O`, the viability decrease (inhibition) was 30.3% (inactive).

`NC(=O)c1cnccn1`: the viability decrease (inhibition) was -1.9% (inactive).

With `CN(C)CCc1c[nH]c2ccc(C[C@H]3COC(=O)N3)cc12`, the viability decrease (inhibition) was 24.6% (inactive).

For the compound `COc1ccccc1OCC(O)COC(N)=O` (centres undefined), the viability decrease (inhibition) is -10.7% (inactive).

In the case of `COC(=O)Nc1nc2ccc(C(=O)c3ccccc3)cc2[nH]1`, the viability decrease (inhibition) is 51.5% (active).

On to `CCn1cc(C(=O)O)c(=O)c2cc(F)c(N3CCN(C)CC3)cc21`, for which the viability decrease (inhibition) is -10.3% (inactive).

For the compound `Cn1cnc([N+](=O)[O-])c1Sc1ncnc2nc[nH]c12`, the viability decrease (inhibition) was 35.5% (active).

Turning to `c1ccc2[nH]c(-c3cscn3)nc2c1`, the viability decrease (inhibition) was -17.1% (inactive).

On to `Cc1onc(-c2c(Cl)cccc2Cl)c1C(=O)N[C@@H]1C(=O)N2[C@@H]1SC(C)(C)[C@@H]2C(=O)O`, for which the viability decrease (inhibition) was -11.8% (inactive).

With `Clc1ccc2c(c1)C(N1CCNCC1)=Nc1ccccc1O2`, the viability decrease (inhibition) is 19.2% (inactive).

With `CO[C@@]1(NC(=O)Cc2cccs2)C(=O)N2C(C(=O)O)=C(COC(N)=O)CS[C@@H]21`, the viability decrease (inhibition) is -14.4% (inactive).

With `CCc1cccc2c3c([nH]c12)C(CC)(CC(=O)O)OCC3` (centres undefined), the viability decrease (inhibition) was -11.6% (inactive).

Take `CC(C)(C)NCC(O)COc1cccc2c1C[C@H](O)[C@H](O)C2` (some centres undefined): the viability decrease (inhibition) was -5.7% (inactive).

On to `O=S(=O)(O)CCS`, for which the viability decrease (inhibition) is -8.8% (inactive).

Consider `O=c1[nH]cc(F)c(=O)[nH]1`, for which the viability decrease (inhibition) is 26.6% (inactive).
